Screening data: PubChem, several laboratories
ALR inh = inhibitors of human sulfhydryl oxidase ALR. P55789. purified ALR, DTT oxidation, H2O2 HRP-luminol luminescence. inhibition, % (test concentration not listed). actives 3.8% (n = 290,000). AID 485317;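 active = mean replicate inhibition above about 79%, with every replicate also reaching it, limit read from the data; inconclusive = only one of the two criteria met; inactive = mean below limit and not every replicate reaching it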
Target sequence (P55789 whole entry, looked up): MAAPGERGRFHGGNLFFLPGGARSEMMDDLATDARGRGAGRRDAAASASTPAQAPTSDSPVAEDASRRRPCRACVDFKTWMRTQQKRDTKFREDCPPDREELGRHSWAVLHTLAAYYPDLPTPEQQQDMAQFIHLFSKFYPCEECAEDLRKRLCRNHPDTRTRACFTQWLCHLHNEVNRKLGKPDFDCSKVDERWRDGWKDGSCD
M18AAP inhibitor = blocks P. falciparum M18 aspartyl aminopeptidase. AID 1822. actives 1.2% (n = 290,000). inhibition, % at 7.35 µM. recombinant PfM18AAP, H-Glu-NHMec fluorogenic cleavage;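 active = inhibition above the campaign mean inhibition over all tested compounds plus 3 SD, cut at about 28% in these data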;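 note: 0% = plate median of test compound wells and 100% = 2 mM ZnCl2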
CendR NRP1 mod = alters CendR peptide binding to human NRP-1 | FAM-RPARPAR peptide binding to NRP-1, fluorescence polarization | inhibition, % at 25 µM | actives 0.85% (n = 360,000) | AID 602438;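 active = inhibition or corrected inhibition above about 18%, plus a signal ratio from 0.5 to 1.5, limit read from the data, passing the limit was not always enough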
APOBEC3A inh = inhibitors of human APOBEC3A DNA deaminase | P31941 | recombinant A3A, FAM/TAMRA ssDNA deamination fluorescence | inhibition, % at 20 µM | actives 0.41% (n = 330,000) | AID 493011;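 active = at least 40% inhibition at 20 µM here, with at most 30% in a related deaminase screen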;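 note: plate controls were A3A with DMSO for no effect and wells lacking A3A enzyme for full effect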
Target sequence (P31941 whole entry, looked up): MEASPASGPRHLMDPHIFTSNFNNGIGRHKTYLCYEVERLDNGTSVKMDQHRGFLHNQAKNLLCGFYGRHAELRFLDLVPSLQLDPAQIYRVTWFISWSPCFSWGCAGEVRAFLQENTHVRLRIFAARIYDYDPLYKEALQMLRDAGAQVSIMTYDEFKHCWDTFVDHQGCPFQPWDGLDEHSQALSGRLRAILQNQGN
APOBEC3G inh = blocks human APOBEC3G single-stranded DNA deamination. actives 0.28% (n = 330,000). recombinant A3G, ssDNA deamination FAM/TAMRA fluorescence. Q9HC16. inhibition, % at 20 µM;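 active = inhibition of at least 40% at 20 µM, with no more than 30% in the related APOBEC3A deaminase screen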;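 note: plate controls were DMSO wells with A3G for no effect and wells lacking A3G enzyme for full effect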
Yeast superoxide = caloric restriction mimetics inhibiting age-related superoxide in yeast | S. cerevisiae aged cells, superoxide DHE fluorescence; active compounds read low | superoxide response (% of plate mean), % at 10 µM | actives 0.18% (n = 330,000);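 active = superoxide response under a set limit, about three screen SD below normal, cut at about 65% in these data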;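 note: yeast aged for seven days with compound at 30 °C before DHE staining; 100% = average MFI of all compound-treated wells on the plate with controls excluded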
Starred values were filed as active, the others as inactive; ? = inconclusive; . = no result shown. Shown are actives, neighbours in structure and some others; about 5.2% of the full set was active somewhere.

SMILES	ALR inh	M18AAP inhibitor	CendR NRP1 mod	APOBEC3A inh	APOBEC3G inh	Yeast superoxide
COc1ccc(C(=O)N2CCCC(Nc3ccc(C(C)C)cc3)C2)c(OC)n1 (stereo not given)	31.5	-3.7	-5.0	2.2	-3.4	112.6
O=C(COC(=O)c1cc(-c2ccccc2)nc2ccccc12)NC1CC1	-0.2	.	-3.8	7.2	-5.5	154.2
Nc1ccc(Oc2cc(N)cc(Oc3ccccc3)c2)cc1	99.5*	-0.1	-6.9	-2.8	-4.8	85.7
CCc1c(C)sc(NC(=O)c2cc(CC(C)C)on2)c1C#N	2.0	12.6	-11.5	-0.7	-0.2	104.9
O=C(O)c1ccc(CSc2nc3ccccc3o2)cc1	97.0*	-8.8	3.0	-0.8	12.1	122.1
Cc1cccc(/C=N/Nc2nncc3ccccc23)c1	96.5*	5.4	-12.7	2.7	-2.8	95.2
Cc1cccc(C(=O)N/C(=C\c2ccco2)C(=O)N2CCCC2)c1	94.9*	28.7*	-3.1	-6.0	-5.3	95.9
CC(C)(C)c1ccc(-c2nc3cc(N)ccc3o2)cc1	98.8*	-5.0	-19.3	-5.1	-5.1	105.5
Cc1cc(N/C(=N/S(=O)(=O)c2cc(F)ccc2F)c2ccccc2)n(-c2ccccc2)n1	-1.8	-0.2	26.6*	-2.0	-11.6	103.3
CS(=O)(=O)N1CCC(C(=O)NCc2ccccc2)CC1	-2.9	-1.8	6.5	3.6	-11.6	103.0
NC(N)=NCCC[C@H](NC(=O)OCc1ccccc1)C(=O)O	.	-3.9	27.1*	-2.4	-11.0	.
Cn1ccnc1SCC(=O)Nc1cc(S(=O)(=O)N2CCOCC2)ccc1Cl	97.6*	1.2	-6.7	0.2	-3.3	96.0
CCCCNC(=O)CS(=O)Cc1nc(-c2ccc(C)cc2)oc1C (stereo not given)	98.7*	3.6	10.1	-4.8	-4.1	97.7
S=C(c1ccc(Br)cc1)N1CCCC1	-3.7	-10.2	-1.4	-1.0	-5.6	118.4
Nc1nnc(CSCc2ccc(Cl)cc2)s1	-4.4	0.5	1.0	-1.8	-4.6	94.3
CCOC(=O)c1nc(NCCc2ccccc2)sc1C	-7.1	0.1	9.2	5.0	-3.5	92.8
CCc1ccc(N2C(=O)CN(Cc3ccc(OC)c(OC)c3)C2=S)cc1	21.2	-0.5	12.5	8.0	2.5	90.5
Cc1cc(N2CCOCC2)nc2ccc(NC(=S)NC(C)C)cc12	92.7*	7.9	-1.4	-5.4	-7.1	118.5
CCN(CCO)c1ccc(NC(=S)Nc2cccc(S(=O)(=O)N(C)C)c2)cc1	98.9*	9.8	1.3	1.7	-0.8	96.9
Brc1ccc(C=Nc2ccc3c(c2)OCCOCCOCCO3)s1	89.1*	10.6	-3.6	-4.8	-9.4	87.6
COc1ccc(-c2oc3ccc(-c4ccc5c(c4)OCO5)cc3c2-c2ccc(OC)nc2)cc1	5.7	.	26.6*	-2.5	-3.7	104.3
CN(C)Cc1c(O)ccc2c(=O)c(-c3ccc(Cl)cc3)coc12	10.8	-11.3	-8.0	-3.3	-1.4	114.6
O=C(Cn1cccn1)N1CCCC(Nc2ccc(F)c(F)c2)C1 (stereo not given)	88.6*	6.4	2.8	1.8	0.8	96.0
Cc1cc(C(=O)COC(=O)Cn2c(C(F)(F)F)nc3ccccc32)c(C)n1Cc1ccco1	-11.3	-9.1	20.0*	-2.4	-2.1	125.7
CC(C)CC(=O)NC(=S)Nc1ccc(S(=O)(=O)NC(C)(C)C)cc1	9.5	-4.2	-12.6	-1.2	-7.2	97.7
SMILES	ALR inh	M18AAP inhibitor	CendR NRP1 mod	APOBEC3A inh	APOBEC3G inh	Yeast superoxide
CCCCOC(=O)c1ccc(NC(=O)c2cnccn2)cc1	.	5.3	1.1	0.3	-0.8	97.0
O=C(CC(Nc1cccc(Cl)c1Cl)C(=O)O)c1ccccc1 (stereo not given)	-10.1	-53.9	10.5	0.0	-4.2	108.8
COc1ccc(C(c2oc(CO)cc(=O)c2O)c2oc(CO)cc(=O)c2O)cc1	27.3	-0.1	-7.7	0.1	-5.2	109.3
Oc1cccc(/C=N/c2c(-c3ccco3)nc3ccccn23)c1	11.1	10.2	19.3	-6.0	-5.8	103.3
Cc1noc(C)c1NC(=O)N(C)C[C@H]1Oc2c(NC(=O)NC(C)C)cccc2C(=O)N([C@H](C)CO)C[C@@H]1C	-0.3	.	25.1*	-4.7	-5.9	78.6
Cc1ccc(-c2nc(CS(=O)CC(=O)NCCCN3CC(C)CC(C)C3)c(C)o2)cc1 (stereo not given)	99.2*	2.7	-0.3	-4.7	-3.4	79.2
O=C(CSc1nc(O)c(C(c2ccccc2)c2ccccc2)c(=O)[nH]1)N1CCOCC1	90.7*	-11.4	-7.6	1.5	-2.3	79.6
CCCCC(=O)N/N=C/c1sccc1C	0.6	-9.0	-14.8	1.4	1.8	99.3
Cc1nnc(SCC(=O)Nc2ccc3c(c2)OCO3)n(N)c1=O	94.5*	-2.1	3.8	0.5	-6.6	105.1
Cc1nc2cc(N)ccc2n1C1CCCCC1	99.7*	15.1	4.6	-1.0	5.7	86.8
CC(C)(C)C1CCc2c(C(=O)NNC(=O)CCC(=O)O)csc2C1 (stereo not given)	49.2	0.4	4.4	3.7	-5.4	101.5
CCOC(=O)c1c(C)[nH]c(C(=O)OCc2csc(CC(=O)Nc3ccccc3C)n2)c1C	1.4	.	-11.5	1.7	-3.7	91.8
COc1cc(/C=N/NC(=O)/C(=C\c2ccc([N+](=O)[O-])cc2)NC(=O)c2ccccc2)cc(OC)c1O	9.3	28.6*	5.6	1.1	-0.5	97.8
NC(=O)c1ccc(NC(=O)COc2ccc(-n3cnnn3)cc2)cc1	-7.7	.	-5.6	4.7	-6.9	90.5
CCn1cc(-c2ccnc3cc(C(=O)O)nn23)c(C)n1	-0.5	-1.1	31.7*	-1.4	-2.4	111.0
NC(=O)C1C(c2ccccc2)=C1c1ccccc1	96.6*	-9.9	-3.8	1.7	-0.9	88.6
COc1ccc(/C=N/c2oc(-c3ccccc3)cc2C#N)cc1	97.5*	11.1	4.1	-3.5	0.3	99.4
Cc1cc(OC(C)C(=O)NCCCN2CCCC2=O)c2c(C)c(C)c(=O)oc2c1 (stereo not given)	-4.1	-5.8	9.9	-1.1	-1.0	88.0
Cc1occc1-c1nnc(SCC(=O)c2ccc(F)cc2)o1	96.6*	-3.4	-13.6	2.7	-0.2	98.8
CC(=O)Nc1ccc(NC(=O)Cc2ccc(S(=O)(=O)N3CCCCC3)cc2)cc1	.	.	-12.6	4.1	-3.3	.
CCCCCC1(C)NC(=S)N(c2ccccc2)N1 (stereo not given)	-2.8	14.8	5.4	-2.2	-14.7	70.6
CCOC(=O)CCc1c(C)c2ccc(O)cc2oc1=O	80.9*	-7.8	1.9	-1.3	1.2	97.5
CCNC(=O)N(CC)C[C@H]1N[C@@](C)(C(=O)OC)[C@H]2C(=O)N(Cc3ccccc3)C(=O)[C@@H]12	.	.	13.3	-4.6	-6.0	102.4
